Experimental data published in PubChem BioAssay AID504843 (Broad Institute, 2011).
The whole screen tested about 1,200 compounds, of which about 360 (30%) were called active. No rule for the calls is given here. The list is a sample of the results. Measured potencies and affinities stand elsewhere.

Test: bacterial growth inhibition, dose response, counter-screen, BacTiter-Glo luminescence, cherry-picked samples (AID 504843);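 also: growth measured after 8 h incubation at 30 °C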
Details: BacTiter-Glo ATP luminescence; series mostly up to 15 µM

Compound | outcome
CCCc1cc(=O)oc2cc(OCC(=O)N(C)C)c(Cl)cc12 | inactive
COc1ccc(C(CNC(=O)c2cc(SC)ccc2Cl)N(C)C)cc1 (configuration not stated) | inactive
O=C(NC(=S)NNC(=O)c1ccccc1O)c1ccccc1 | inactive
O=C(c1ccco1)N1CCN(C(=O)c2ccc(CS(=O)c3ccc(F)cc3)o2)CC1 (configuration not stated) | inactive
CCC(=NCCc1ccc(OC)c(OC)c1)C1=C(O)CC(C)(C)CC1=O | inactive
COCCNC(=O)c1c[nH]c2ccc(S(=O)(=O)N3CCc4ccccc43)cc2c1=O | inactive
COc1cc(OC)cc(C(=O)NC2CC(C)(C)NC(C)(C)C2)c1 | inactive
CC(=O)c1cc(CN2CCCCC2)cc(OC(C)C)c1 | inactive
CCc1cc2c(=O)n(C(C)C(=O)OC3CCCCC3)cnc2s1 (configuration not stated) | inactive
O=C(Nc1cc(N2CCOCC2)ncn1)c1ccccc1 | inactive
COc1ccccc1N1C(=NC(=O)CCc2ccccc2)SC2CS(=O)(=O)CC21 (configuration not stated) | inactive
CCCn1c2c(c(=N)c3c1CCC3)CCCC2 | inactive
CC(=O)c1ccc(NC(=O)C2CCCN2S(=O)(=O)c2cccc3cccnc23)cc1 (configuration not stated) | inactive
CC(C)(C#N)NC(=O)C1CCCN1S(=O)(=O)c1ccc2ccccc2c1 (configuration not stated) | inactive
Cc1ccc(S(=O)(=O)NC(C)(C)CSc2nnc(Nc3ccccc3)s2)cc1 | inactive
O=C(CN1CCCCC1)Nc1cc(Cl)ccc1Cl | inactive
Cc1ccc(NC(=O)CN2CCN(c3ccccn3)CC2)c(Cl)c1 | inactive
CCC1Nc2ncnc(N3CCOCC3)c2N(Cc2ccc(Cl)cc2)C1=O (configuration not stated) | inactive
O=C(Nc1cccnc1Cl)c1noc2c1CCc1ccccc1-2 | inactive
CC1=C(C#N)C(c2cn(-c3ccccc3)nc2-c2cccs2)C(C#N)=C(C)N1 | inactive
CC(=O)Nc1cccc(-c2csc(Nc3cc(C)ccn3)n2)c1 | inactive
O=C(O)c1ccc(NC2=C(N3CCOCC3)C(=O)c3ccccc3C2=O)cc1 | inactive

Compound | outcome
Cc1cccc(OCC(O)Cn2c(=N)n(CCN3CCOCC3)c3ccccc32)c1 (configuration not stated) | inactive
COC(=O)COc1cccc(NC(=O)c2cccc(C)c2)c1 | inactive
CCCNC(=O)c1cc(C)no1 | inactive
COc1ccc(/C(C)=N/NC(=O)CNC(=O)c2ccncc2)c(OC)c1 | inactive
CCCCc1ccc(N=N/C(C(=O)Nc2ccc(NC(C)=O)cc2OC)=C(/C)O)cc1 | inactive
Cc1ccc(C)c(S(=O)(=O)Nc2cc(SCC(=O)O)c(O)c3ccccc23)c1 | inactive
CC1(C)c2ccccc2N2CC(=O)NC21/C=C/c1ccco1 (configuration not stated) | inactive
C=CCNC(=S)Nc1cccc2[nH]ncc12 | inactive
C=CCn1cccc(C(=O)Nc2ccc(OC)cc2)c1=O | inactive
COc1cccc(CN2CCN(C(=O)c3ccco3)CC2)c1 | inactive
O=[N+]([O-])c1cccc(N(CC(O)CN2CCCCC2)S(=O)(=O)c2ccccc2)c1 (configuration not stated) | inactive
O=C(COC(=O)c1cccc(S(=O)(=O)N2CCc3ccccc32)c1)Nc1ncc(C(F)(F)F)cc1Cl | inactive
COc1ccc(S(=O)(=O)Nc2nc3c(s2)CCCC3)cc1 | inactive
CCC(CO)NC(=O)c1cccc(S(=O)(=O)N2c3ccccc3CC2C)c1 (configuration not stated) | inactive
Nc1ccc(S(=O)(=O)N2CCCc3ccccc32)cc1 | inactive
C[C@H]1NC(=O)[C@@]2(C)[C@@H](c3ccccc3)[C@H]3COc4ccccc4[C@H]3N2C1=O | inactive
CCNc1nc(SCCOc2ccc(C)cc2)nc(N(C)C)n1 | inactive
CCC1SC(C)C/C(=N/NC(N)=O)C1C (configuration not stated) | inactive
CN(C)c1cccc(C(=O)N/N=C/c2ccccc2F)c1 | inactive
CCOC(=O)c1ccc(NC(=O)c2cn(CCC#N)nc2-c2ccc3c(c2)OCCO3)cc1 | inactive
O=C(NCc1cccnc1)c1cccc(-c2cc3ccccc3oc2=O)c1 | inactive
Cc1cnc(C(=O)OCC(=O)Nc2sc3c(c2C#N)CCC3)cn1 | inactive

Compound | outcome
CC1CCN(C(=O)c2ccc(S(=O)(=O)N3CCCC3)cc2)CC1 | inactive
CC(=O)Oc1ccc(C(=O)Nc2ccccc2C(=O)N2CCCCC2)cc1 | inactive
CCOC(=O)C1CCN(C(=O)Nc2ccc(C)c(Cl)c2)CC1 | inactive
Cc1ccccc1C(=O)N1CCN(c2ccc(NC(=S)NC(=O)c3cccs3)cc2)CC1 | inactive
CCc1ccc2c(COC(=O)C3CC(=O)N(CCc4ccccc4)C3)cc(=O)oc2c1 (configuration not stated) | inactive
CN(C)c1nc(NCc2ccccc2)nc(SCC(N)=O)n1 | inactive
CCn1c(SCC(=O)c2ccccc2)nnc1-c1cccnc1 | inactive
CCOC(=O)C(C(=O)Nc1ccc(C)cc1)C1CCCCC1 (configuration not stated) | inactive
COc1ccc(NC(=O)COCC(=O)Nc2ccc(C)cc2)cc1 | inactive
CC(C)(C)CC(=O)Nc1cccc(-c2cn3cccnc3n2)c1 | inactive
CCCCOc1ccc(NC(=O)c2cc(F)c(F)cc2Cl)cc1 | inactive
Cc1ccc(OCCNS(=O)(=O)c2ccc(N3CCCC3=O)cc2)cc1C | inactive
CCc1ccc(NC(=O)Nc2cc(C(=O)NCC3CCCO3)ccc2N2CC3CC(C2)c2cccc(=O)n2C3)cc1 (configuration not stated) | inactive
CC(C)(C)OC(=O)NCCCCCNC(=O)c1[nH]cnc1C(=O)NC1CCN(C(=O)OC(C)(C)C)CC1 | inactive
COc1ccccc1OCCNC(=O)C1CCN(C(C)=O)CC1 | inactive
Cc1cc(C)cc(-n2c(C)cc(/C=C3\C(=N)N4N=C(CC(C)C)SC4=NC3=O)c2C)c1 | inactive
O=C(NNc1ccnc2cc(Cl)ccc12)C1CCCCC1 | inactive
COc1ccc(CCNC(=O)/C=C/c2ccco2)cc1OC | inactive
Cc1ccc(CN(C(=O)c2sc3ccccc3c2Cl)C2CCS(=O)(=O)C2)cc1 (configuration not stated) | inactive
O=C(O)[C@H](CO)Nc1ncnc2sc3c(c12)CCC3 | inactive
O=C(CCNS(=O)(=O)c1ccccc1C(F)(F)F)N1CCN(c2ccccc2O)CC1 | inactive
CCN(CC)C(=O)CSc1nc2ccccc2o1 | inactive

Compound | outcome
CCCCN(CC)CCNC(=S)Nc1ccc2nc(N3CCN(C)CC3)cc(C)c2c1 | inactive
O=C(Nc1ccc(C2=NCCN2)cc1)c1ccc(C(=O)Nc2ccc(C3=NCCN3)cc2)c([N+](=O)[O-])c1 | inactive
CC(=O)Nc1ccc(Nc2nc(C)c([N+](=O)[O-])c(N(C)c3ccccc3)n2)cc1 | inactive
CC1CN(C(=O)c2cc3cc([N+](=O)[O-])ccc3oc2=O)CC(C)O1 (configuration not stated) | inactive
O=C(CSC1=NCCS1)c1ccc(Cl)cc1 | inactive
Cc1[nH]c2ccccc2c1Cc1nnc(SCC(N)=O)o1 | inactive
COc1ccc(-c2cc(C)no2)cc1S(=O)(=O)NCCCN1CCCCCC1 | inactive
CCNc1c(NS(=O)(=O)c2ccc(OC)cc2)c(=O)oc2ccccc12 | inactive
COc1ccccc1N1CCN(c2nc(-c3ccccc3)cc(C(F)(F)F)n2)CC1 | inactive
CCNc1nc(NCC)nc(OCCOC(C)=O)n1 | inactive
Nc1cc(N)nc(SCc2ccc(Cl)cc2)n1 | inactive
Cc1cccc(NC(=O)c2cc(S(=O)(=O)N3CCC4(CC3)OCCO4)ccc2F)c1 | inactive
O=C(Nc1ccccc1F)c1ccc([N+](=O)[O-])s1 | inactive
c1ccc2c(N3CCOCC3)nc(-c3ccncc3)nc2c1 | inactive
CCNC(=O)NC(=O)C(C)OC(=O)C1CCN(S(=O)(=O)c2ccccc2F)CC1 (configuration not stated) | inactive
Cc1cc(C)c(S(=O)(=O)N2CCN(C(=O)CN3C(=O)NC4(CCCC4)C3=O)CC2)c(C)c1 | inactive
Cc1ccc(C)c(SCC(=O)Nc2cccc(S(=O)(=O)NC3=NCCCCC3)c2)c1 | inactive
Cc1ccc(CCNC(=O)CCS(=O)(=O)c2cc3c(cc2C)NC(=O)CO3)cc1 | inactive
CN(Cc1ccccc1)c1ncnc2sccc12 | inactive
CC(C)(C)CC(=O)Nc1ccc(Nc2ccccc2)cc1 | inactive
Cc1cccc(NC(=O)[C@H](Cc2ccccc2)NC(=O)OCc2ccccc2)c1 | inactive
CSc1ncccc1C(=O)OCC(=O)N(C)c1c(N)n(Cc2ccccc2)c(=O)[nH]c1=O | inactive

Compound | outcome
CC(C)CN(C(=O)COC(=O)c1ccccc1NCc1ccco1)c1c(N)n(Cc2ccccc2)c(=O)[nH]c1=O | inactive
COC(=O)C[C@H]1c2cc(F)cc(F)c2S(=O)(=O)N1C1CCN(Cc2ccccc2)CC1 | inactive
CCCCN(CC)CCNS(=O)(=O)c1ccc2c(c1)oc(=O)n2C | inactive
O=C(Cn1c(=O)oc2cc(S(=O)(=O)N3CCc4ccccc43)ccc21)N1CCCCC1 | inactive
CCOc1cc(/C=N/NC(=O)C(=O)NCc2cccnc2)ccc1O | inactive
Cc1cccc(NC(=O)CNC(=O)CN2C(=O)NC3(CCc4ccccc43)C2=O)c1C (configuration not stated) | inactive
Cc1ccccc1NC(=S)N1CCN(Cc2ccc3c(c2)OCO3)CC1 | inactive
Cc1ccc(C)c(NC(=O)CN(C)C(=O)c2cccc(S(=O)(=O)N(C)C)c2)c1 | inactive
COc1ccccc1C(=O)Nc1ccc2c(c1)CN(Cc1cnc(C)s1)CC2 | inactive
CC1CCN(c2ccc(C(=O)NCc3ccco3)cc2[N+](=O)[O-])CC1 | inactive
CCN(CC)S(=O)(=O)c1cc(NC(=O)c2ccc(-n3cncn3)c([N+](=O)[O-])c2)ccc1C | inactive
CC1(C)C2CCC1(C)C(NC(=O)/C=C/c1ccccc1)C2 (configuration not stated) | inactive
O=c1oc2ccccc2c(N2CCC(c3ccccc3)CC2)c1[N+](=O)[O-] | inactive
Cc1ccccc1N/N=C/c1ccc(C#N)cc1 | inactive
Cc1ccc(-c2nn(-c3ccccc3)cc2CC(=S)N2CCOCC2)cc1 | inactive
O=C(CSc1nnc(-c2ccccc2)n1C1CCCCC1)N1CCCC1 | inactive
Cc1cccc(-n2c(SCC(=O)NC3CCCC3)nnc2-c2ccoc2C)c1 | inactive
Cc1ccc(C2CC(c3ccccc3)n3ncnc3N2)cc1 (configuration not stated) | inactive
CCn1c(C)cc(/C=C2/NC(=O)N(Cc3ccccc3F)C2=O)c1C | inactive
